Measurements reported in PubChem BioAssay AID492960 (National Center for Advancing Translational Sciences (NCATS), 2010).
Inconclusive results are not listed. Unmarked numbers belong to inactive results. Active and inactive are the calls of the source. The call rests on the fitted dose curve; in most records, active means well fitted curve in the direction sought with a large enough effect; inconclusive means small, poorly fitted or top-dose-only effect, or effect the other way, or another doubt; inactive means no such curve, though single readings can be large or run the other way.

assay: Secondary Assay for lipid storage modulators: HepG2 cell LDSA assay for probe SAR; settings: HepG2 lipid droplet BODIPY, laser-scanning cytometry, 18-24 h; series mostly up to 46.1 µM; activity, negative = less lipid: at the top concentration
Text: NIH Molecular Libraries Probe Production Centers Network [MLPCN] NIH Chemical Genomics Center [NCGC] MLPCN Grant: 1 R03 MH085686-01 Assay Submitter (PI): Beller, Mathias; Max-Planck-Institut fur Biophysikalische Chemie NCGC Assay Overview: Storing lipids as a reservoir for energy or the anabolism of elementary metabolites is a common feature of probably all cells and is conserved from bacteria to humans. The universal cellular lipid storage organelle is the so-called lipid storage droplet (LD). Although ubiquitous, LDs share a simple structure composed of a hydrophobic core that harbors the storage lipids, which is shielded by a droplet-specific phospholipid monolayer to which proteins are attached. The current model of LD biogenesis involves an incorporation of the lipid core into the membrane leaflets of the endoplasmic reticulum (ER) followed by a subsequent budding-like maturation of a LD, which ultimately pinches off. Once released, LD volume can increase by localized lipogenesis or fusion of existing droplet. Storage lipids are re-mobilized enzymatically by lipase activity. Lipase regulation in the adipocyte is heavily studied and involves multiple components including catecholamine signaling, the LD-associated proteins Perilipin and comparative gene identification (CGI-58) and at least two lipases named hormone sensitive lipase (HSL) and adipocyte triglyceride lipase (ATGL). LD regulation outside of the adipocyte is poorly understood and only few components are known. However, there is an urgent need to learn more about ectopic fat depots as mislocalized storage of lipids, for example in the liver or muscle, is an eminent health problem associated with insulin resistance or the metabolic syndrome.
NCGC Assay Protocol Summary: The assay was performed with HepG2 cells, using an oleic acid feeding protocol similar to the S3 assay. We dispensed 4 uL of cells to give 700 cells/well into Greiner bio-one 1,536-well plates (black walled, clear bottom). Triacsin C (Sigma-Aldrich T-4540), an inhibitor of long-chain fatty acyl CoA synthetase that blocks synthesis of triglycerides, was used as a positive control for lipid under-storage using a final concentration of 20 uM. The orexin antagonist, SB408124 - previously identified to stimulate lipid over-storage, was used as a positive control for lipid over-storage using a final concentration of 20 uM. A total of 23 nL of compound solution of different concentrations were transferred to the assay plates using a Kalypsys pin tool equipped with a 1,536-pin array containing 10-nL slotted pins (FP1S10, 0.457-mm diameter, 50.8 mm long; V&P Scientific). One microliter of oleic acid was added (400 uM final concentration), and the plate was lidded with stainless steel rubber gasket lined lids containing pinholes. After 18-24 h incubation at […] and 95% humidity, 4 uL of the dyes BODIPY 493/503 (Molecular Probes) and the Cell Tracker Red CMTPX dye (Molecular Probes) were added to the wells to stain lipid droplets and enumerate cell number, respectively. Fluorescence was detected by excitation of the fluorophores with a 488-nm laser on an Acumen Explorer (TTP Lab Tech). The total intensity in channel 2 (500-530 nm) reflected lipid droplet accumulation. Cells were detected using channel 3 (575-640 nm) with 5-um width and 100-um depth filters. The ratio of the number of objects in PMT channel 2 over the number of objects in PMT channel 3 was also calculated. Percent activity was computed relative to an internal control (100% inhibited lipid droplet deposition due to the presence of 20 uM Triacsin C), which was added to 32 wells/plate.

SMILES	activity, negative = less lipid	Potency
Cc1ccc(-c2cnc(SCC(=O)Nc3nc(C)cs3)n2Cc2ccco2)cc1	-16.9%	
COc1ccc(CCNC(=O)c2cc3sccc3n2Cc2ccccc2)cc1OC	11.7%	
CN(C)CC(=O)NC1CCCc2c1cnn2-c1ccc(F)cc1F (stereo not given)	-19%	
CC1(C)CCC(c2ccc(Cl)cc2)=C(CN2CCN(c3ccc(C(=O)NS(=O)(=O)c4ccc(N[C@H](CCN5CCOCC5)CSc5ccccc5)c(S(=O)(=O)C(F)(F)F)c4)cc3)CC2)C1	87%	
CCOc1ccc(CCNC(=O)c2cc3ccccc3n2C)cc1OCC	9.09%	
O=C(O)c1cccc(-c2noc(-c3ccccc3F)n2)c1	9.09%	
O=C(NC1CCCc2c1cnn2-c1ccc(F)cc1F)c1cnccn1 (stereo not given)	10.3%	
O=C(NC1CCCc2c1cnn2-c1ccc(F)cc1F)C1CC1 (stereo not given)	-7.14%	
O=C(NC1CCCc2c1cnn2-c1ccc(F)cc1F)C1CCCCN1 (stereo not given)	-13.5%	
CCOc1ccc(CCNC(=O)c2cc3sccc3[nH]2)cc1OCC	15.8%	
C[C@@H](NCCCc1cccc(C(F)(F)F)c1)c1cccc2ccccc12	-13%	
CCOc1ccc(CCNC(=O)c2cc3sccc3n2Cc2cccnc2)cc1OCC	23.4%	
O=C(NC1CCCc2c1cnn2-c1ccccc1F)c1cccc2nccnc12 (stereo not given)	0%	
CCOC(=O)C1CCN(C(=O)CNC(=O)Nc2ccccc2Cl)CC1	16.9%	
Cc1cc2c(cc1C1(c3ccc(C(=O)O)cc3)CC1)C(C)(C)CCC2(C)C	-10.4%	
CCOc1ccc(CCNC(=O)c2ccccn2)cc1OCC	48.1%	
O=C(Cc1ccccc1)NC1CCCc2c1cnn2-c1ccc(F)cc1F (stereo not given)	5.04%	
O=C(O)CCc1ccc(NCc2cccc(Oc3ccccc3)c2)cc1	1.3%	
CCOc1ccc(CCNC(=O)C2CCCCC2)cc1OCC	26%	
CCOc1ccc(CCNC(=O)c2cc3c(s2)CCC3)cc1OCC	58.4%	

SMILES	activity, negative = less lipid	Potency
O=C(NC1CCCc2c1cnn2-c1ccc(F)cc1F)c1ccc(C2(C(F)(F)F)N=N2)cc1 (stereo not given)	7.79%	
CCOc1ccc(NC(=O)NC2(C(=O)N3CCCCC3)CCCCC2)cc1	-9.09%	
CCOC(=O)C1CCN(C(=O)C2(NC(=O)NCc3ccccc3)CCCCC2)CC1	-15.6%	
CCOC(=O)C1CCN(C(=O)C2(NC(=O)Nc3ccccc3Cl)CC2)CC1	-15.6%	
CCOc1ccc(CCNC(=O)c2cc3sccc3n2Cc2ccc(-n3cncn3)cc2)cc1OCC	18.2%	
O=C(NC1CCCc2c1cnn2-c1cc(F)cc(F)c1)c1cccc2nccnc12 (stereo not given)	19.5%	
CCOc1ccc(CCNC(=O)c2cc3sccc3n2Cc2ccc(Cl)c(F)c2)cc1OCC	-7.79%	
O=C(NC1CCCCC1)NC1(C(=O)N2CCCC2)CCCCC1	-5.19%	
O=C(NC1CCCc2c1cnn2-c1ccc(F)cc1F)c1cnon1 (stereo not given)	-15.8%	
CCn1c(C(=O)NCCc2ccc(OC)cc2)cc2sccc21	-36.7%	
Cc1cc(SCc2sc(-c3ccc(C(F)(F)F)cc3)nc2C)ccc1OCC(=O)O	1.3%	
CCCn1c(-c2ccc(OC)cc2)cnc1SCC(=O)Nc1nc(C)c(C)s1	6.49%	
O=C(c1cc2sccc2n1Cc1ccccc1)N(CCc1ccc(O)c(O)c1)Cc1ccccc1	0%	
CCOc1ccc(CCNC(=O)c2cc3sccc3n2CC)cc1OCC		11.2 µM (active)
CCOc1ccc(CCNC(=O)c2csc(Br)n2)cc1OCC	-2.6% [at 38.8 µM]	
O=C(Nc1ccccc1-c1cn2c(CN3CCNCC3)csc2n1)c1cnc2ccccc2n1		11.2 µM (active)
CCOc1ccc(CCNC(=O)c2cc3sc(CC)cc3n2C)cc1OCC	20.8%	
CCOc1ccc(CCNC(=O)c2cc3sccc3n2Cc2cccc(C)c2)cc1OCC	-22.1%	
CCOc1ccc(CCNC(=O)C2COc3ccccc3O2)cc1OCC (stereo not given)	6.49%	
CCOC(=O)C1CCN(C(=O)C2(NC(=O)Nc3ccccc3Cl)CCC2)CC1	1.3%	
